Experimental data from PubChem BioAssay (NCI).
Compounds without any hit were thinned out: in the full panel of roughly 79,000, 15% have a hit. No stated cut-off is given here; in the data, active means growth inhibition above about 70%; inactive means the rest.

What was measured:
[1] = NCI Yeast Anticancer Drug Screen. Data for the rad50 strain (AID 155);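 further: 0% = growth of vehicle-only cultures of the same strain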; conditions: S. cerevisiae rad50 strain growth inhibition; at 50.0 µM; stronger effect = higher value
How it was run: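 DNA repair mutant yeast, compound exposure, growth read-out; inhibition is taken relative to vehicle.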

[2] = NCI Yeast Anticancer Drug Screen. Data for the mec2-1 strain (AID 157); conditions: S. cerevisiae mec2-1 strain, at 50.0 µM, stronger effect = higher value
How it was run: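 Strain: mec2-1 (DNA repair/cell cycle alteration). Compound exposure, then growth measured; inhibition expressed relative to vehicle.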

[3] = NCI Yeast Anticancer Drug Screen. Data for the sgs1 mgt1 strain (AID 161);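 further: 0% = growth of cultures given vehicle only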; conditions: S. cerevisiae sgs1 mgt1 strain, at 50.0 µM, stronger effect = higher value
How it was run: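 Inhibition of yeast growth, normalised to vehicle-treated controls, is reported for a strain bearing genetic alterations in DNA damage repair.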

[4] = NCI Yeast Anticancer Drug Screen. Data for the cln2 rad14 strain (AID 165);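 further: 0% = growth equal to vehicle treated cultures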; conditions: S. cerevisiae cln2 rad14 strain, at 50.0 µM, stronger effect = higher value
How it was run: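 Compounds are applied to the cln2 rad14 yeast strain, and growth is then compared with that of vehicle-treated cultures to give inhibition.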

[5] = NCI Yeast Anticancer Drug Screen. Data for the bub3 strain (AID 167); conditions: S. cerevisiae bub3 mutant strain, at 50.0 µM, stronger effect = higher value
How it was run: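 In this screen, a yeast mutant lacking normal mitotic checkpoint function is challenged with compound. Relative growth versus vehicle gives the inhibition value.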

[6] = NCI Yeast Anticancer Drug Screen. Data for the mlh1 rad18 strain (AID 175); conditions: S. cerevisiae mlh1 rad18 strain growth inhibition; at 50.0 µM; stronger effect = higher value
How it was run: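 Read-out is yeast growth inhibition, calculated against vehicle-only controls. The compound was applied to a strain engineered with DNA damage repair alterations.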

Measured: growth inhibition

CN(C)CCNC1=CC(=O)c2nc3ccccc3c3ccnc1c23
inactive: [1] 37% | [2] 14.2% | [3] 26.8% | [4] 27.9% | [5] 33.6% | [6] 27.4%

COc1ccc(C(Cc2ccccc2)Nc2ccccc2)cc1 (stereo unspecified)
inactive: [1] 4.1% | [2] -6.7% | [3] 28.6% | [4] -17% | [5] -0.95% | [6] -1.2%

CC(=O)CC(=O)NC(C)(C)CC(C)(C)C
inactive: [1] -16.4% | [2] -41.9% | [3] -31.8% | [4] 10.8% | [5] -34.8% | [6] -9.55%

Cc1ccc(S(=O)(=O)OC(c2ccc(Cl)cc2Cl)C2OC(=O)c3ccccc32)cc1 (stereo unspecified)
inactive: [1] 23.3% | [2] -12.4% | [3] 16.9% | [4] 24.7% | [5] 15% | [6] 21.4%

O=NNc1ccc(Sc2ccc(NN=O)nc2)cc1
inactive: [1] 4.65% | [2] -7.4% | [3] 8.45% | [4] 17% | [5] -3.15% | [6] 21.9%

Cn1c(Cl)cc2nc3ccccc3n2c1=O
inactive: [1] 10.2% | [2] 19.7% | [3] -1% | [4] -11.3% | [5] 11.2% | [6] 5.4%

COCC(O)CN1CCN(c2ccccc2OC)CC1 (stereo unspecified)
inactive: [1] -16.5% | [2] -16.6% | [3] -7.3% | [4] -14.2% | [5] 25.6% | [6] -13.2%

Nc1ncnc2c1ncn2CCOCC(O)CO (stereo unspecified)
inactive: [1] -0.75% | [2] -4.3% | [3] -5.95% | [4] -15.4% | [5] -7.7% | [6] -19.9%

Cc1ccccc1C1CCCCC1OS(C)(=O)=O (stereo unspecified)
inactive: [1] -6.3% | [2] -1.35% | [3] -15.2% | [4] -7.6% | [5] 7.1% | [6] -11.1%

COc1ccc(N=Nc2ccccc2)cc1
inactive: [1] 3% | [2] 3.8% | [3] -5.6% | [4] -10.6% | [5] -11.8% | [6] -4.95%

C=CCNC(=O)OCCCl
inactive: [1] 6% | [2] -1.45% | [3] -9.6% | [4] 5.95% | [5] -4.5% | [6] 15.1%

CCOC(=O)c1ccc(CSc2ccccc2C(=O)OCC)cc1
inactive: [1] -10.3% | [2] -13.1% | [3] 9.95% | [4] -60.1% | [5] -17.1% | [6] -43.2%

CN(C)c1ccc(/C=C/c2nc3ccc([N+](=O)[O-])cc3[nH]2)cc1
inactive: [1] -2.4% | [2] 3.6% | [3] 9.65% | [4] 14.2% | [5] 0.6% | [6] 0.1%

NC(=O)C[n+]1cccc(C(=O)Nc2ccccc2)c1
inactive: [1] 17.4% | [2] 4.45% | [3] 7.25% | [4] -43.2% | [5] 23.2% | [6] 10.7%

CC1CCC2C(C(=O)O[C@H]3C4C=CO[C@@H](OC5OC(CO)C(O)C(O)C5O)C4[C@@]4(CO)O[C@@H]34)=CO[C@@H](OC3OC(CO)C(O)C(O)C3O)C12 (stereo partly specified)
inactive: [1] -12.3% | [2] -32.5% | [3] -18.6% | [4] 4.2% | [5] -12.8% | [6] -11.4%

COc1cccc(-c2nc(SCC(N)=O)[nH]c(=O)c2C#N)c1
inactive: [1] 6.25% | [2] 1.8% | [3] 13.5% | [4] 12% | [5] 17.5% | [6] 14.2%

C=C1C2CCC3(CCC4C5(C)CCCC4(C=NC5)C3C2)C1O (stereo unspecified)
inactive: [1] 8.5% | [2] -10.7% | [3] 3.6% | [4] 6.75% | [5] -7.3% | [6] 1.6%

O=c1cc[nH]c2c(Cl)cccc12
inactive: [1] -8.15% | [2] -20.9% | [3] -5.05% | [4] 0.95% | [5] 2% | [6] -2.9%

Cc1cccc2c(NCCC[N+](C)(C)[O-])c3c([N+](=O)[O-])ccc(C)c3nc12
inactive: [1] 54.1% | [2] -14.3% | [3] 43.8% | [4] 2.8% | [5] -3.1% | [6] 43%

NC(Cc1ccc(O)cc1)C(=O)OCc1ccccc1 (stereo unspecified)
inactive: [1] -6.45% | [2] 0.5% | [3] 15.1% | [4] -11.2% | [5] 34.2% | [6] -3.75%

CC(Nc1cccc(Cl)c1)S(=O)(=O)O (stereo unspecified)
inactive: [1] 8.05% | [2] 5.7% | [3] -8% | [4] 26.4% | [5] 2% | [6] -0.25%

CCOC(=O)C(=CN1C/C(=C/C(C)=C/c2ccccc2)SC1=S)C(=O)OCC
inactive: [1] -12.1% | [2] 28.9% | [3] 11.7% | [4] -20.9% | [5] 17.9% | [6] 4.85%

CC1(C)OCC(C2OC3OC(C)(C)OC3C2O)O1 (stereo unspecified)
inactive: [1] 4% | [2] 15.2% | [3] 10.5% | [4] -15.8% | [5] 11.7% | [6] 7.9%

CN(C)c1ccc2c(c1)c1cc(N(C)C)ccc1n2Cc1ccccc1
inactive: [1] -2.05% | [2] -19.6% | [3] 12.2% | [4] -30.4% | [5] 1.95% | [6] -10.2%

N#Cc1ccc(OCCCCOc2ccc([N+](=O)[O-])cc2Cl)cc1
inactive: [1] 5.75% | [2] -10.7% | [3] -19.4% | [4] -3.8% | [5] 4.65% | [6] 20%

O=C(CC(CC(=O)Oc1c(Br)cc(Br)cc1C(=O)O)C(=O)Oc1c(Br)cc(Br)cc1C(=O)O)Oc1c(Br)cc(Br)cc1C(=O)O
inactive: [1] -17.4% | [2] -23.4% | [3] -10% | [4] 8.7% | [5] -24% | [6] -5.6%

COc1ccc(C(=O)c2ccccc2C(=O)c2ccc(OC)cc2)cc1
inactive: [1] -22.1% | [2] 16.1% | [3] -1.4% | [4] -37.8% | [5] -7.7% | [6] 6.95%

CCN1CSC(=S)N(Cc2ccccc2)C1
inactive: [1] 16.9% | [2] 6.3% | [3] 50.3% | [4] 4.55% | [5] 28.2% | [6] 32.6%

C[CH2][Sn]([CH2]C)([O]C(=O)c1cccc(F)c1)[O][Sn]([CH2]C)([CH2]C)[O]C(=O)c1cccc(F)c1
inactive: [1] 31.4% | [2] 3.3% | [3] 5.85% | [4] 16.4% | [5] 13.6% | [6] 0.45%

CS/C(=N/N=C(\C)c1ccccn1)[Se][Se]/C(=N/N=C(\C)c1ccccn1)SC
inactive: [1] 15.7% | [2] -1% | [3] 15.6% | [4] 29.2% | [5] -2.5% | [6] 30.9%

OCCN(CCO)CCCNc1ccnc2cc(Cl)ccc12
inactive: [1] -22.6% | [2] -2% | [3] -0.65% | [4] -39.9% | [5] -12.8% | [6] 5.2%

Nc1cccc([N+](=O)[O-])c1O
inactive: [1] 4.75% | [2] 2.45% | [3] 12.7% | [4] 9.75% | [5] 5.4% | [6] 12.4%

Clc1cc(Cc2cc(Cl)c(Cl)c3c2OCOC3)c2c(c1Cl)COCO2
inactive: [1] -47.6% | [2] -24.9% | [3] -5% | [4] -22.4% | [5] -10.6% | [6] -18.3%

CC(C)(C)c1cc(C(=O)Nc2cc(Br)c(Br)cc2S(N)(=O)=O)cc(C(C)(C)C)c1O
inactive: [1] 37% | [2] 7.8% | [3] 31.6% | [4] 25% | [5] 39.8% | [6] 37.9%

SC(S)(Cc1ccccc1)Cc1ccccc1
inactive: [1] -6.4% | [2] 2.2% | [3] 16.4% | [4] -9.65% | [5] 35.1% | [6] 1%

CCCCCCCCCCCCNC
inactive: [1] 38.2% | [2] 30.4% | [3] 61.9% | [4] 30.6% | [5] 62.6% | [6] 44.9%
